Paper PMC7862700, “An all-to-all approach to the identification of sequence-specific readers for epigenetic DNA modifications on cytosine”

How the values were obtained:
Experiment in all cases: DAPPL (digital affinity profiling via proximity ligation, sequencing); 10 mM Tris-HCl pH 7.5, 50 mM NaCl, 1 mM DTT, 4% glycerol, room temperature, 30 min; GST-TFs on glutathione beads, 16-mer random dsDNA library, 0.1% formaldehyde crosslink after washing; high values mean tight binding
FEV = biological target: T1, FEV (Homo sapiens, UniProt Q99581 1-238); conditions: protein: recombinant; tags: N-terminal GST; dsDNA, one strand shown
T1 sequence: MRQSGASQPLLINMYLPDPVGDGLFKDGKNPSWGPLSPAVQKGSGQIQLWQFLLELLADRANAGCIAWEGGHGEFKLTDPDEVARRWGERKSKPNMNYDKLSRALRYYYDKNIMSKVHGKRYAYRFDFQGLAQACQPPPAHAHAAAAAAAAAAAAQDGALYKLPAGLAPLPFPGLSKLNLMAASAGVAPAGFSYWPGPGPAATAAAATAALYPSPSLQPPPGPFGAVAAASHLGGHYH
How it was run: (§1)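 Sequencing on an Illumina NextSeq500 followed washing, crosslinking with 0.1% formaldehyde, proximity ligation (BsaI/T4 ligase, 1 h, 37 °C) and PCR amplification of pools that had been incubated for 30 min at room temperature with 200 nmole of a random double-stranded 16-mer DNA library in Tris/NaCl/DTT/glycerol buffer. Each pool held DNA-barcoded human transcription factors, expressed in yeast as GST fusions and captured on glutathione beads, plus a tag-only sample. Binding signal is a hexamer's read frequency for a factor divided by its frequency in the tag-only sample.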

ETV5 = ETV5 (Homo sapiens, UniProt P41161 1-510); conditions: protein: recombinant; tags: N-terminal GST; dsDNA, one strand shown
How it was run: as §1

HSF1 = HSF1 (Homo sapiens, UniProt Q00613 1-529); conditions: protein: recombinant; tags: N-terminal GST; chain copies: 3; dsDNA, one strand shown
How it was run: as §1

SPIC = biological target: T2, SPIC (Homo sapiens, UniProt Q8N5J4 1-248); conditions: protein: recombinant; tags: N-terminal GST; dsDNA, one strand shown
T2 sequence: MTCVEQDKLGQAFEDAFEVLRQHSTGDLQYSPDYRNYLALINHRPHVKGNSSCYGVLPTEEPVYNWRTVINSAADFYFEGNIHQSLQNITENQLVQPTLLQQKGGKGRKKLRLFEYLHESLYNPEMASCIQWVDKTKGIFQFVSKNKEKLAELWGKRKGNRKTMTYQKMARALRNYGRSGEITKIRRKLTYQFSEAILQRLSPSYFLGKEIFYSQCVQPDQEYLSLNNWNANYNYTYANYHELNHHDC
How it was run: as §1

ELF4 = ELF4 (Homo sapiens, UniProt Q99607 1-663); conditions: protein: recombinant; tags: N-terminal GST; dsDNA, one strand shown
How it was run: as §1

ELK4 = biological target: T3, ELK4 (Homo sapiens, UniProt P28324-2 1-405); conditions: protein: recombinant; tags: N-terminal GST; dsDNA, one strand shown
T3 sequence: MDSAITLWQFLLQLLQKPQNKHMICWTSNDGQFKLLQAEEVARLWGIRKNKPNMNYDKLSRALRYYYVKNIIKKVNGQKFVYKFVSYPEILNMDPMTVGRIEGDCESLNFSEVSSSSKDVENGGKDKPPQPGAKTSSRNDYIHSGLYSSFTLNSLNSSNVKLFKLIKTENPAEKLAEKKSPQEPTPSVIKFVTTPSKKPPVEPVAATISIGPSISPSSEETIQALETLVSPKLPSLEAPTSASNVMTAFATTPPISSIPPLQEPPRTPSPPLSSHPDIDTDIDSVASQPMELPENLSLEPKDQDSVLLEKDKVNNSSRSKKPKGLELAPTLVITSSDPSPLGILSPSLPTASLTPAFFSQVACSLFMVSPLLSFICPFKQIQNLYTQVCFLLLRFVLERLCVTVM
How it was run: as §1

ETV2 = biological target: T4, ETV2 (Homo sapiens, UniProt O00321 1-342); conditions: protein: recombinant; tags: N-terminal GST; dsDNA, one strand shown
T4 sequence: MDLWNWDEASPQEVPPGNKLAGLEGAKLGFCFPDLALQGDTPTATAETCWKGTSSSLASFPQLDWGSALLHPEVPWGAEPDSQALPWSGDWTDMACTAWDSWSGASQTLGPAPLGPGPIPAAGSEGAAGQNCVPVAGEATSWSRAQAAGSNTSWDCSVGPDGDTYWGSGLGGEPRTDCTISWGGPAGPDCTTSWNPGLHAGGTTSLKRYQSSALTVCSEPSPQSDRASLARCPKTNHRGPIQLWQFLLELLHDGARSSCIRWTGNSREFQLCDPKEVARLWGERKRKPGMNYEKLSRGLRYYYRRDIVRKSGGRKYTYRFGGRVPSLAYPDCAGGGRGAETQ
How it was run: as §1

ELF3 = biological target: T5, ELF3 (Homo sapiens, UniProt P78545 1-371); conditions: protein: recombinant; tags: N-terminal GST; dsDNA, one strand shown
T5 sequence: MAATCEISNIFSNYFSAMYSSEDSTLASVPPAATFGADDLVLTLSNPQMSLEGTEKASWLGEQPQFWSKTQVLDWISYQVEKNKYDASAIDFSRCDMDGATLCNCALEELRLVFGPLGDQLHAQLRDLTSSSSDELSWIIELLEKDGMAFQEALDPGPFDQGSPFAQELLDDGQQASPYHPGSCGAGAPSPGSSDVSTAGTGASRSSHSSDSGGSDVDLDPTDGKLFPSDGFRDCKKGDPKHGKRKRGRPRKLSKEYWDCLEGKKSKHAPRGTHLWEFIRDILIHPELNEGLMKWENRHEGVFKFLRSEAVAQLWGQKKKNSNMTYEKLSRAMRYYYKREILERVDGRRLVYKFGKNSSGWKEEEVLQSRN
How it was run: as §1

CRX = CRX (Homo sapiens, UniProt O43186 1-299); conditions: protein: recombinant; tags: N-terminal GST; dsDNA, one strand shown
How it was run: as §1

ETV1 = ETV1 (Homo sapiens, UniProt P50549 1-477); conditions: protein: recombinant; tags: N-terminal GST; dsDNA, one strand shown
How it was run: as §1

ERF = biological target: T6, ERF (Homo sapiens, UniProt P50548 1-548); conditions: protein: recombinant; tags: N-terminal GST; dsDNA, one strand shown
T6 sequence: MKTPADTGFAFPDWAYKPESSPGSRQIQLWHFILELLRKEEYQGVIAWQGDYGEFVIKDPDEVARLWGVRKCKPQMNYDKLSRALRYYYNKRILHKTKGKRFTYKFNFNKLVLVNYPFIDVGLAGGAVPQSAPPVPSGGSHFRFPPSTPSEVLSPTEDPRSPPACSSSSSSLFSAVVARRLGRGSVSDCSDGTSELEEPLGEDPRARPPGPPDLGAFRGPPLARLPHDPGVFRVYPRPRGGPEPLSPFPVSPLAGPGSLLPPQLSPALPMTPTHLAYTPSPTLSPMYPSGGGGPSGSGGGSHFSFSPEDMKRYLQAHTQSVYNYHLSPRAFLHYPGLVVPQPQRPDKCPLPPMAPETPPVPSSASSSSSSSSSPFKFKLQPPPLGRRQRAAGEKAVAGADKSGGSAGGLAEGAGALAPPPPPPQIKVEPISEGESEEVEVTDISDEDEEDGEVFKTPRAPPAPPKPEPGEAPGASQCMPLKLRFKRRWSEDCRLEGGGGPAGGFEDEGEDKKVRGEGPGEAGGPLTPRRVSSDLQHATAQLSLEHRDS
How it was run: as §1

ETV3L = biological target: T7, ETV3L (Homo sapiens, UniProt Q6ZN32 1-361); conditions: protein: recombinant; tags: N-terminal GST; dsDNA, one strand shown
T7 sequence: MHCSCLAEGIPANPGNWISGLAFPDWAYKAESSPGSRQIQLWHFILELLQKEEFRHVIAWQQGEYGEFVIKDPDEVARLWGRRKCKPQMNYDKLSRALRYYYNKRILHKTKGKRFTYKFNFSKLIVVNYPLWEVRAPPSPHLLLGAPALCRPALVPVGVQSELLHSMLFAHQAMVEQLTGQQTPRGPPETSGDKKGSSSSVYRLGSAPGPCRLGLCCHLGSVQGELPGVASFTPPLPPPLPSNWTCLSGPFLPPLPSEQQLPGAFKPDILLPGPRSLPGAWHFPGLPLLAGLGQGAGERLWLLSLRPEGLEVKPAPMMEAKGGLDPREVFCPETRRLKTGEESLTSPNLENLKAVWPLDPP
How it was run: as §1

ETS2 = biological target: T8, ETS2 (Homo sapiens, UniProt P15036 1-469); conditions: protein: recombinant; tags: N-terminal GST; dsDNA, one strand shown
T8 sequence: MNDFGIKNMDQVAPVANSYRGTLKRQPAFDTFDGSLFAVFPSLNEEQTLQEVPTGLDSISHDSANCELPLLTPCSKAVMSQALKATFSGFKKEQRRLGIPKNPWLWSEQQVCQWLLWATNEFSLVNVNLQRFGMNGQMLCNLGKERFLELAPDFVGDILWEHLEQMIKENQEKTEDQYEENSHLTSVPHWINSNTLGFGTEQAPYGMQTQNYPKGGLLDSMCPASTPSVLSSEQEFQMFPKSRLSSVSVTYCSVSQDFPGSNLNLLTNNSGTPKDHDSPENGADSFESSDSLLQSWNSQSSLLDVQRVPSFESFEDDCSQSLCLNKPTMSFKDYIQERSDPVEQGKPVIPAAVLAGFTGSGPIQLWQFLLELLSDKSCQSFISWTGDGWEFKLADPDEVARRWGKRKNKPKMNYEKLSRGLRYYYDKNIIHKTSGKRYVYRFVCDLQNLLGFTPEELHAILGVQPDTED
How it was run: as §1

SPDEF = biological target: T9, SPDEF (Homo sapiens, UniProt O95238 1-335); conditions: protein: recombinant; tags: N-terminal GST; dsDNA, one strand shown
T9 sequence: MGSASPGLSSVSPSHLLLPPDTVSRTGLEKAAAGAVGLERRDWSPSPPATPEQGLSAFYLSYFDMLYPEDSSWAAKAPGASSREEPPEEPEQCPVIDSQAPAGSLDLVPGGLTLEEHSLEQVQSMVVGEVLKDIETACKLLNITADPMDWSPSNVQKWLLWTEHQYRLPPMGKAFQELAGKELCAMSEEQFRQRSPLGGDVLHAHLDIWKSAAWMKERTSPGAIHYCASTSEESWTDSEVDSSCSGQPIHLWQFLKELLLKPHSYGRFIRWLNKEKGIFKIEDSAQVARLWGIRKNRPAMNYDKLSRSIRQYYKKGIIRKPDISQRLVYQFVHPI
How it was run: as §1

ETV7 = biological target: T10, ETV7 (Homo sapiens, UniProt Q9Y603 1-341); conditions: protein: recombinant; tags: N-terminal GST; dsDNA, one strand shown
T10 sequence: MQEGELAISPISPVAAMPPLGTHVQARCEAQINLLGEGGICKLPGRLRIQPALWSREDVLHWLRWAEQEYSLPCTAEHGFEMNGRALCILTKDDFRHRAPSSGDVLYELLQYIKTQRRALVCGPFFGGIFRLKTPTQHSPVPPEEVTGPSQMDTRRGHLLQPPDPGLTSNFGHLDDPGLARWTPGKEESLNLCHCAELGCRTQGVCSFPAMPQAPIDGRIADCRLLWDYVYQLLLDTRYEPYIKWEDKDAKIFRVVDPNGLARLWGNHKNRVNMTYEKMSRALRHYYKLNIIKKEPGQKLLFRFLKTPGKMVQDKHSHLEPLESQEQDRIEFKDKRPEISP
How it was run: as §1

ELF5 = biological target: T11, ELF5 (Homo sapiens, UniProt Q9UKW6-2 1-255); conditions: protein: recombinant; tags: N-terminal GST; dsDNA, one strand shown
T11 sequence: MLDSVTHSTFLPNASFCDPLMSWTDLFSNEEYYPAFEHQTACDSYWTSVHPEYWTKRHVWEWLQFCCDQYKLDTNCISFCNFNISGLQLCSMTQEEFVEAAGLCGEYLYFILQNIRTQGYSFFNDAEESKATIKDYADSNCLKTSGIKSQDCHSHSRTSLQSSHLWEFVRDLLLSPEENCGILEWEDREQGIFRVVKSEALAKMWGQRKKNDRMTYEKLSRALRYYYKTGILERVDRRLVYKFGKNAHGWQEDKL
How it was run: as §1

ETV3 = biological target: T12, ETV3 (Homo sapiens, UniProt P41162-2 1-143); conditions: protein: recombinant; tags: N-terminal GST; dsDNA, one strand shown
T12 sequence: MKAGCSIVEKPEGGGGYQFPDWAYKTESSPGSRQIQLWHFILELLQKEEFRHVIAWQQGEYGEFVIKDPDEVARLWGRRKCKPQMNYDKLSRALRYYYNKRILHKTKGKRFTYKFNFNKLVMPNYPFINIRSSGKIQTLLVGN
How it was run: as §1

ETV6 = ETV6 (Homo sapiens, UniProt P41212 1-452); conditions: protein: recombinant; tags: N-terminal GST; dsDNA, one strand shown
How it was run: as §1

ETV6, sequence (P41212 whole entry): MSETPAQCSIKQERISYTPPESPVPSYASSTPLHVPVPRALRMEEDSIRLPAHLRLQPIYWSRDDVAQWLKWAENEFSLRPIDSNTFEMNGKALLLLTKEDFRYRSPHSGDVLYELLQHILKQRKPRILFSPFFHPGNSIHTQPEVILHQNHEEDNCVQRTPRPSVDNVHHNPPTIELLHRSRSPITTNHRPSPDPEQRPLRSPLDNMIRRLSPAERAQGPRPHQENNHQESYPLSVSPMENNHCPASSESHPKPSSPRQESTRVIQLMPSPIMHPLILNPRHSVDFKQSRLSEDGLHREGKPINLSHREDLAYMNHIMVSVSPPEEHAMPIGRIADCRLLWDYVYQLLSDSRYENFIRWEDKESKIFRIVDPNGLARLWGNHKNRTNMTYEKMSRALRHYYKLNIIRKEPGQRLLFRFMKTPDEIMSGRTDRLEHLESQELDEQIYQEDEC
ELF4, sequence (Q99607 whole entry): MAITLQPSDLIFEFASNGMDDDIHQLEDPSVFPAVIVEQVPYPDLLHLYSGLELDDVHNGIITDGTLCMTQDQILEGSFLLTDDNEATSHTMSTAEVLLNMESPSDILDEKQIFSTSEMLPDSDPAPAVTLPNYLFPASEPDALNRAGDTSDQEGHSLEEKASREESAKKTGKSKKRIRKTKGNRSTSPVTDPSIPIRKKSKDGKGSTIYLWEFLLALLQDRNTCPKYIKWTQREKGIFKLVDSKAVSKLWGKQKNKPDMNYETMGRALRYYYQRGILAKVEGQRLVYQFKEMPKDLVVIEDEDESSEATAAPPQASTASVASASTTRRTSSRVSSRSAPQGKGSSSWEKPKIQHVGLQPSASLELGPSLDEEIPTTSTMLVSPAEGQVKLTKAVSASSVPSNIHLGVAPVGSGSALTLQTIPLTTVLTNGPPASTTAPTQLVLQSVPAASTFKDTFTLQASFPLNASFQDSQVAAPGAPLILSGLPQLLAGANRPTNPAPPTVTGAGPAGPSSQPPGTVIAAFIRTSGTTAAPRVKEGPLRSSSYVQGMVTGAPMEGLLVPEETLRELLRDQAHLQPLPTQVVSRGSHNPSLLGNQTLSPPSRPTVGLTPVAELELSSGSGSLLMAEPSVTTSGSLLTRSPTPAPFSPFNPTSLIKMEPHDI
HSF1, sequence (Q00613 whole entry): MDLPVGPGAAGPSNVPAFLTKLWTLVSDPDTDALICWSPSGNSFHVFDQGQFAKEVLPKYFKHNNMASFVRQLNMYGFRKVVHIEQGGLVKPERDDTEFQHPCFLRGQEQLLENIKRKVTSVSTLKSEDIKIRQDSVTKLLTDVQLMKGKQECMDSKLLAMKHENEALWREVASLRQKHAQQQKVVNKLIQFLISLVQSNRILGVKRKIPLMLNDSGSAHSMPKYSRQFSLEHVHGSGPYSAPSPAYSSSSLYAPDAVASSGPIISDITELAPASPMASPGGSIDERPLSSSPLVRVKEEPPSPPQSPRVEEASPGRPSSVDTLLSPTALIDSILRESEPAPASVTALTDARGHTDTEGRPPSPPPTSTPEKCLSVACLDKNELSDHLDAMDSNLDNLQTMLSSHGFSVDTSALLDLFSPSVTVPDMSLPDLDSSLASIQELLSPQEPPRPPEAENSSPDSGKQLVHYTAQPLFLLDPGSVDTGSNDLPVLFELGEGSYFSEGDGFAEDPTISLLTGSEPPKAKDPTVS
ETV5, sequence (P41161 whole entry): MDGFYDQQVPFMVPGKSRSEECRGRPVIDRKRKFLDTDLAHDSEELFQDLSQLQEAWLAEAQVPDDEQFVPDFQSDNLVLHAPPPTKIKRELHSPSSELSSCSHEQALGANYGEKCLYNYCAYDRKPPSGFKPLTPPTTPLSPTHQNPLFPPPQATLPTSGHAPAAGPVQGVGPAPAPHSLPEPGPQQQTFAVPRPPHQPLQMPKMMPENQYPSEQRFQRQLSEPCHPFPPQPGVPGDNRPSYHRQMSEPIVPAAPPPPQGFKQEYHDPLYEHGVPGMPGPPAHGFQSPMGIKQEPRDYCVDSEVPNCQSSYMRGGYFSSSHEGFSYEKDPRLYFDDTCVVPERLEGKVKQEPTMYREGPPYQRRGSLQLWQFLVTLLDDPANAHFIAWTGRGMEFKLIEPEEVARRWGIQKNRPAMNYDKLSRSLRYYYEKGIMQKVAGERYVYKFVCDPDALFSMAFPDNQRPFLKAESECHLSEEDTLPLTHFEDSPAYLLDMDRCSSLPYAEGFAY
CRX, sequence (O43186 whole entry): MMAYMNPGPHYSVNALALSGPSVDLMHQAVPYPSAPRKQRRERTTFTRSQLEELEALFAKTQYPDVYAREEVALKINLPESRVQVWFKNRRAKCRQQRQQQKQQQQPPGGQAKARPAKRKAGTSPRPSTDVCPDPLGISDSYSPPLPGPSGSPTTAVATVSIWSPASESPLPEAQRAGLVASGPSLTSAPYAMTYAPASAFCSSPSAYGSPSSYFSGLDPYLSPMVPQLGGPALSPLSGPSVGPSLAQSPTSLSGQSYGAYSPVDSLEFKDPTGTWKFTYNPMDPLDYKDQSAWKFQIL
ETV1, sequence (P50549 whole entry): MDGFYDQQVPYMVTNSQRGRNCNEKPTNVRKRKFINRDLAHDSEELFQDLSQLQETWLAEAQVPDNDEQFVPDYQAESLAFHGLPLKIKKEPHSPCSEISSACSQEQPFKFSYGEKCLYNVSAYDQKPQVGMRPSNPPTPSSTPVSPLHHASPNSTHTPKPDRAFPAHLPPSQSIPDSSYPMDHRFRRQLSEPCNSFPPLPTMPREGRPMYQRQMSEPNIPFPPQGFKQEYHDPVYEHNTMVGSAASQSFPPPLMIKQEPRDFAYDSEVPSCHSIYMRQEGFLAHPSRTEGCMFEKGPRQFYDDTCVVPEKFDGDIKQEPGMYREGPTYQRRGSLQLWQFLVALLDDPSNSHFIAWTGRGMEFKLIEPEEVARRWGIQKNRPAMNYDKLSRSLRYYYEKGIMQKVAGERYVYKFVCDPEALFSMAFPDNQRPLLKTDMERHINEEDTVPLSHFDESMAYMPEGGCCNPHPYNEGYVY

TAAACA
binding signal (FEV): 1.18 fold enrichment (6-mer frequency, TF over GST control)
binding signal (ETV5): 1.24 fold enrichment (6-mer frequency, TF over GST control)
binding signal (HSF1): 1.29 fold enrichment (6-mer frequency, TF over GST control)
binding signal (SPIC): 1.29 fold enrichment (6-mer frequency, TF over GST control)
binding signal (ELF4): 1.26 fold enrichment (6-mer frequency, TF over GST control)
binding signal (ELK4): 1.37 fold enrichment (6-mer frequency, TF over GST control)
binding signal (ETV2): 1.22 fold enrichment (6-mer frequency, TF over GST control)
binding signal (ELF3): 1.28 fold enrichment (6-mer frequency, TF over GST control)
binding signal (CRX): 1.53 fold enrichment (6-mer frequency, TF over GST control)
binding signal (ETV1): 1.2 fold enrichment (6-mer frequency, TF over GST control)
binding signal (ERF): 1.31 fold enrichment (6-mer frequency, TF over GST control)
binding signal (ETV3L): 1.25 fold enrichment (6-mer frequency, TF over GST control)
binding signal (ETS2): 1.27 fold enrichment (6-mer frequency, TF over GST control)
binding signal (SPDEF): 1.27 fold enrichment (6-mer frequency, TF over GST control)
binding signal (ETV7): 1.24 fold enrichment (6-mer frequency, TF over GST control)
binding signal (ELF5): 1.22 fold enrichment (6-mer frequency, TF over GST control)
binding signal (ETV3): 1.25 fold enrichment (6-mer frequency, TF over GST control)
binding signal (ETV6): 1.25 fold enrichment (6-mer frequency, TF over GST control)
